Screens: PubChem, Broad Institute
In the library only some 2.2% were active in any assay of this set; here they are far more common.
TRPM1 prom inh = reduces MITF-dependent TRPM1 promoter luciferase signal; SK-MEL-5 TRPM1 promoter luciferase, 24 h; hit rate 0.83% among 330,000; inhibition, % at 12.5 µM; AID 488899;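 active = mean inhibition across replicates of 60% or more, whatever share of single replicates reaches that level; inconclusive = some that reach 60%, reason not given; inactive = mean inhibition across replicates below 60%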
LMP1 NFkB inh = inhibitors of Epstein-Barr LMP1-induced NF-kappaB reporter. LMP1-induced NF-kappaB luciferase reporter cells, luminescence. inhibition, % at 12.5 µM. hit rate 0.69% among 350,000; in the data active = inhibition above about 41%; inconclusive = no clear call, values can overlap the other calls;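 also: 0% = neutral control wells and 100% = reference inhibitor control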
PAX8 inh HTS = PAX8 transcriptional activity inhibition. RMG-I TPO-luciferase reporter, SteadyGlo, 24 h. hit rate 1.2% among 360,000. AID 652154. inhibition, % at 12.6 µM;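 active = mean replicate inhibition at least 60% with every replicate also reaching 60%; inconclusive = only one of the two criteria is met; inactive = mean below 60% and not all replicates reaching 60%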;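 also: luciferase light reporting Pax8 driven TPO promoter activity; plate controls were median of neutral control wells for no effect and mitoxantrone controls for full effect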
EWS-Fli block = blocks EWS/Fli oncoprotein-driven transcription; A673 NR0B1-luciferase reporter, viability-normalised; inhibition, % at 12.6 µM; hit rate 0.67% among 350,000;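 active = mean inhibition of at least 50% after viability correction, with every replicate also passing that limit; inconclusive = mean reaches 50% but only one of two replicates passes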;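 also: firefly luciferase signal divided by Alamar Blue viability fluorescence both relative to DMSO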
LGR2 inh = Drosophila LGR2 receptor signaling inhibition | AID 720647 | hit rate 0.35% among 380,000 | HEK293 LGR2, CRE-luciferase, bursicon-stimulated, 4 h | inhibition, % at 9.99 µM;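 active = drop in luminescence signal, shown as inhibition above about 50% in the replicate tests, limit read from the data, passing the limit was not always enough; inconclusive = probably only some replicates passing the limit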;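 also: agonist challenge used bursicon conditioned medium at about half maximal strength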
PGC1a acetyl inh = lowers PGC1a acetylation signal in U2OS cells. AlphaScreen anti-acetyl-lysine; with virally co-expressed GCN5 acetyltransferase. inhibition, % at 15.6 µM. hit rate 0.17% among 350,000. AID 651687;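 active = every replicate shows inhibition of at least 40%; inconclusive = mean inhibition at least 40% but some replicate below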;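 also: 0% = neutral control wells and 100% = positive control wells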
Starred values were filed as active, the others as inactive; ? = inconclusive; / = no result shown.

SMILES | TRPM1 prom inh | LMP1 NFkB inh | PAX8 inh HTS | EWS-Fli block | LGR2 inh | PGC1a acetyl inh
CC(C)CC1NC(=S)N(Cc2ccccc2)C1=O (configuration not stated) | 5 | 7 | 90* | 15 | 12 | 5
CCCn1c(CN2CCN(C(=O)OCC)CC2)nc2cc(NC(=O)CC)ccc21 | 15 | -29 | 21 | 59* | 14 | 9
COC(=O)CCSc1nc(N2CCOCC2)c2c(c1C#N)CC(C)(C)OC2 | 0 | -5 | 2 | 11 | 8 | 0
CC(C)c1cccc(NC(=O)C[C@H]2CC[C@H]3[C@@H](COc4ccc(NC(=O)NCc5ccccc5)cc4C(=O)N3C)O2)c1 | / | / | 64* | 1 | 15 | -3
O=C(Nc1ccc(F)cc1)c1nn(-c2ccccc2)c(=O)cc1Cl | -7 | 7 | 19 | 11 | 75* | 23
COc1ccc(S(=O)(=O)Nc2ccc3c(c2)C(=O)N([C@@H](C)CO)C[C@H](C)[C@H](CN(C)S(=O)(=O)c2cn(C)cn2)OCCCC[C@@H](C)O3)cc1 | / | / | -13 | -1 | 8 | 2
COc1ccc(/C=C2\Sc3ccc(C(=O)NC4CC4)cc3N(C)C2=O)cc1OC | -8 | 38 | 21 | 5 | -7 | -14
CCCN(CCC)CCCNC(=O)c1cc2cc3ccc(OC)cc3nc2o1 | -39 | -3 | -4 | / | / | /
Cc1ccc(S(=O)(=O)Nc2cccc3c2O[C@H](CN(C)Cc2ccc4c(c2)OCO4)[C@@H](C)CN([C@H](C)CO)C3=O)cc1 | / | / | 7 | 5 | 12 | -9
O=C(N/N=C/c1ccccc1)C(=O)N/N=C/c1ccccc1 | -7 | -4 | -6 | 0 | -1 | /
OCC1OC(n2ccc3c(NO)ncnc32)C(O)C1O (configuration not stated) | 95* | 80* | / | 49 | 92* | /
CC(=O)Nc1cc2nn(-c3ccccc3)nc2cc1Cl | -26 | -18 | -156 | / | / | 3
CC(=O)O[C@@H]1[C@H]2[C@@H](C[C@@H](C)[C@@H]3C=CC(=O)[C@@]13C)OC(=O)[C@@H]2C | 2 | 5 | -14 | -6 | 5 | 8
Nc1cc2c3ccccc3ccc2c2ccccc12 | -2 | -48 | -143 | -72 | 86* | 0
C[C@@H]1CN([C@H](C)CO)C(=O)c2cccc(NC(=O)c3ccncc3)c2O[C@H]1CN(C)Cc1ccc(Cl)c(Cl)c1 | / | / | 61* | -4 | 16 | -18
O=C(NC[C@H]1CC[C@@H]2[C@@H](CN2Cc2ccccc2F)O1)C1CC1 | / | / | -8 | -2 | / | -3
CCN(CC)c1ccc2cc(-c3nc4ccccc4n3C)c(=O)oc2c1 | -8 | -25 | / | / | -49 | 10
CN(C)CC(=O)Nc1ccc2c(c1)[C@@H]1C[C@@H](CC(=O)NC3CCCCC3)O[C@H](CO)[C@@H]1O2 | / | / | -6 | 2 | 1 | 4
C[C@@H]1CCCCO[C@H](CN(C)CC2CCCCC2)[C@H](C)CN([C@H](C)CO)C(=O)c2cc(NS(=O)(=O)c3ccccc3)ccc2O1 | / | / | 92* | -9 | ? | -3
CC(C)c1ccc(-c2nnn(CCC(=O)O)n2)cc1 | 87* | 45* | / | / | / | /
Cc1ccc(N(Cc2cc(=O)[nH]c3ccccc23)C(=O)CCl)c(C)c1 | ? | 47* | 69* | 67* | 30 | /
CCCc1ccc(-c2ccc(F)c(N)c2)nc1 | 41 | 69* | / | / | 79* | 5
COc1cccc(NC(=O)N[C@@H]2CC[C@@H](CC(=O)N3CCCCC3)O[C@@H]2CO)c1 | / | / | -14 | 2 | -9 | 5
COc1cc(Cl)c(NC2=CC(=O)C(=O)c3ccccc32)c(OC)c1 | 96* | 1 | 95* | 5 | -13 | /
N#Cc1cccc(-c2ccc3c(c2)[C@@H]2[C@@H](CCN2C(=O)C2CCCCC2)[C@@H](CO)N3)c1 | / | / | 75* | 13 | 27 | -3
SMILES | TRPM1 prom inh | LMP1 NFkB inh | PAX8 inh HTS | EWS-Fli block | LGR2 inh | PGC1a acetyl inh
CCn1c2ccccc2c2cc(NC(=O)c3ccccc3-c3ccccc3C(=O)O)ccc21 | 5 | 52* | -16 | 15 | -4 | /
COc1ccc(S(=O)(=O)Nc2ccc3c(c2)C(=O)N([C@@H](C)CO)C[C@H](C)[C@@H](CN(C)S(=O)(=O)c2ccc(Cl)cc2)OCCCC[C@H](C)O3)cc1 | / | / | 65* | 21 | 11 | 5
Cc1ccc(C(=O)C=CC=Cc2ccccc2)cc1 | / | -9 | -167 | -67 | -164 | -6
O=C1NC(=O)/C(=C/c2cccc3ccccc23)S1 | 0 | -3 | 7 | -15 | 0 | -6
C[C@H]1CN([C@@H](C)CO)C(=O)Cc2cc(NC(=O)Nc3ccc(C(F)(F)F)cc3)ccc2O[C@H]1CN(C)S(=O)(=O)c1ccc(Cl)cc1 | / | / | / | 57* | -11 | 8
CN(C)CCCNC(=O)/C(=C\c1ccc(-c2cccc([N+](=O)[O-])c2)o1)NC(=O)c1ccccc1 | -22 | 3 | -8 | 12 | -2 | /
C[C@@H]1CN([C@H](C)CO)S(=O)(=O)c2ccc(C#Cc3ccncc3)cc2O[C@H]1CN(C)C(=O)Nc1ccc2c(c1)OCO2 | / | / | 91* | 19 | 12 | -1
COc1ccc(C(=O)N/N=C(\C)c2ccccn2)cc1OC | 73* | 27 | 70* | / | 11 | /
COc1ccc(CCC(=O)Nc2cc([N+](=O)[O-])ccc2OC)cc1 | 4 | -3 | 27 | / | 3 | /
C[C@@H]1CCCCO[C@@H](CN(C)C(=O)Nc2ccc(F)cc2)[C@H](C)CN([C@@H](C)CO)C(=O)c2cc(NC(=O)Nc3ccc(C(F)(F)F)cc3)ccc2O1 | / | / | 78* | 2 | 5 | 0
C[C@@H]1CN([C@H](C)CO)C(=O)c2cc(C#CC3(O)CCCC3)cnc2O[C@H]1CN(C)C | / | / | / | -4 | -14 | 4
c1ccc(COc2cccc(-c3cc4nc(NCCCn5ccnc5)ccn4n3)c2)cc1 | / | / | -4 | 10 | 80* | -2
CO[C@H]1CN(C)C(=O)c2ccc(NS(C)(=O)=O)cc2OC[C@@H](C)N(C(=O)NC(C)C)C[C@@H]1C | / | / | -4 | -1 | -10 | -1
C[C@@H]1CN([C@@H](C)CO)C(=O)c2cc(NC(=O)Nc3ccccc3)ccc2O[C@@H](C)CCCCO[C@@H]1CN(C)Cc1ccc(C(F)(F)F)cc1 | / | / | 74* | 4 | 6 | -9
O=[N+]([O-])c1ccc(/C=N/NC(=S)Nc2ccc(Cl)cc2Cl)s1 | 40 | 15 | 92* | 10 | -7 | 2
COc1ccc(S(=O)(=O)N(C)C[C@@H]2Oc3c(NC(=O)c4cnccn4)cccc3C(=O)N([C@H](C)CO)C[C@@H]2C)cc1 | / | / | / | 3 | -11 | 3
CCN(CC)CC(C)(C)C(=O)/C=C/c1ccc(/C=C/C(=O)C(C)(C)CN(CC)CC)cc1 | 93* | 91* | 123* | 71* | 103* | /
COCCN(CC(=O)NC1CCCCC1)C(=O)/C=C/C(=O)c1ccc(OC)cc1O | 94* | 17 | 91* | 39 | ? | /
CCC(O)(CCN1CCCCC1)c1ccccc1 (configuration not stated) | 4 | -1 | / | / | / | 10
